From PubChem BioAssay
KB-3-1 cytotox = qHTS assay for MDR1-selective chemotherapeutics: Primary screen using the parental adenocarcinoma cell KB-3-1 | actives 1.4% (n = 400,000) | KB-3-1 viability, CellTiter-Glo ATP luminescence, 72 h | AID 1347075, 2019 | Potency, µM (series often up to 46.1 µM), hits mostly cytotoxic; also: potency is read from the fitted curve at half-maximal effect; % is scaled to controls: 0 for no effect and ±100 for the full control effect; nearly all actives have a fitted effect of over 60% in size
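Cytotoxicity in the drug-sensitive parental line KB-3-1 was scored as loss of CellTiter-Glo luminescence following 72 h incubation with compound. Values come from curve fitting of normalized concentration-response data.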
SW480 rerep = A quantitative high throughput screen for small molecules that induce DNA re-replication in SW480 colon adenocarcinoma cells | SW480 DNA re-replication, Hoechst DNA content imaging, 48 h | Potency, µM (series often up to 46.1 µM), for inactives: at the highest dose re-replication activation, actives largely listed as activators | actives 1.8% (n = 340,000) | AID 624297, 2012; also: potency is read from the fitted curve at half-maximal effect; % of control where 0% means no effect; nearly all actives have a fitted effect of over 55% in size
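SW480 cells exposed to compounds for 48 hr at 37 C, 5% CO2, then Hoechst-stained 40 min. Nuclear DNA content imaged by fluorescence scanning (405 nm excitation, 500-530 nm emission); re-replication scored as increased high-intensity nuclei.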
IL-1B inflam inh = qHTS for Inhibitors of Inflammasome Signaling: IL-1-beta AlphaLISA Primary Screen; THP-1 LPS/ATP IL-1B secretion, AlphaLISA, 16 h; stronger effect = lower value; activity change, % at 57.5 µM; actives 4.7% (n = 360,000); AID 743279, 2014; in the data active = activity change below about -50%; inconclusive = mostly about -30% to -49%; also: % is scaled to controls: 0 for no effect and ±100 for the full control effect
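Secreted IL-1B measured by AlphaLISA bead assay after 16 h compound exposure of THP-1 cells; compounds (final up to 57.5 uM) added 1 h before LPS (250 ng/mL) and ATP (1.25 mM) stimulation; lower signal means less secretion.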
KB-V1 MDR tox = qHTS assay for MDR1-selective chemotherapeutics: Primary screen using the drug-selected MDR subline cells KB-V1; KB-V1 MDR cells viability, CellTiter-Glo, 72 h; Potency, µM (highest dose often 46.1 µM), usual class: cytotoxic; actives 3.4% (n = 400,000); AID 1347076, 2019; also: potency is read from the fitted curve at half-maximal effect; % is scaled to controls: 0 for no effect and ±100 for the full control effect; nearly all actives have a fitted effect of over 60% in size
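Drug-selected KB-V1 cells, grown in DMEM lacking phenol red with 10% FBS, receive compound titrations; after three days at 37 degrees C, surviving cell ATP is quantified by CellTiter-Glo luminescence and responses normalized and curve-fitted.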
MCF10A rerep = A quantitative high throughput screen for small molecules that induce DNA re-replication in MCF 10a normal breast cells | MCF 10A DNA re-replication, Hoechst nuclear intensity, 48 h | Potency, µM (top dose mostly 46.1 µM), inactives show top-dose activity, positive = re-replication, usual class: activators | actives 2.9% (n = 350,000); also: potency is read from the fitted curve at half-maximal effect; % of control where 0% means no effect; nearly all actives have a fitted effect of over 50% in size
Numbers without * were called inactive; i = inactive; ? = inconclusive; nt = not tested or not shown; [ ] = another dose, or the depositor's remark. Sampled rows, rich in hits. Any-hit rate of the full collection: about 9.9%. Unless noted, calls follow the shape of the dose curve; as a rule, active = well fitted curve in the direction sought with a large enough effect; inconclusive = small, poorly fitted or top-dose-only effect, or another doubt; inactive = no such curve, though single readings can be large; an effect the other way counts as inactive or inconclusive.

SMILES	KB-3-1 cytotox	SW480 rerep	IL-1B inflam inh	KB-V1 MDR tox	MCF10A rerep
COc1ccc(OC)c(CCNC(=O)CS(=O)(=O)Cc2nc(-c3ccc(C)cc3)oc2C)c1	i	-7.7%	-10.1	?	16.5%
COc1cccc(C(=O)NC(=S)Nc2ccc(N3CCCC3)cc2)c1	i	-1.9%	-57.4*	?	14.8%
C[C@@H]1[C@H](c2ccccc2)OCCS(=O)(=O)N1Cc1cccc(Cl)c1	i	nt	nt	?	nt
O=CN1CCN(C(=O)c2cc3cc(Cl)ccc3[nH]2)CC1	i	5.17µM*	-7.7	i	?
O=C(N/N=C/c1ccc(F)cc1)c1cccc(NC(=O)c2ccc(F)cc2)c1	?	2.0%	32.6	i	20.6µM*
CCn1cc(C(=O)N2CCN(c3cccc(C(F)(F)F)c3)CC2)c2cc(OC)c(OC)cc2c1=O	i	nt	nt	i	nt
COc1ccc(C(C(=O)NC2CCCCC2)N(C(=O)CCl)c2ccc(C)cc2)cc1 (stereo not drawn)	?	2.59µM*	-106.4*	?	29.7%
COc1ccc(NC(=O)C#Cc2ccccc2)cc1	20.6µM*	?	nt	i	?
CCOC(=O)/C(N=Nc1ccc(C(=O)O)cc1[N+](=O)[O-])=C(\C)O	i	-66.5%	0.0	i	3.66µM*
COc1nc(N/N=C/c2ccc(-c3ccccc3[N+](=O)[O-])o2)nc(N2CCOCC2)n1	?	?	0.0	?	10.3µM*
O=C(CN1C(=O)S/C(=C\c2ccccc2Cl)C1=O)NCCCn1ccnc1	i	-8.7%	-28.9	i	-7.2%
COc1ccc(C2NCCc3c2[nH]c2ccccc32)cc1COc1ccc(F)cc1 (stereo not drawn)	?	?	-93.4*	?	18.4µM*
Cc1ccc(C(=O)Nc2ncc(Cc3ccc(SC(F)F)cc3)s2)cc1	?	0.731µM*	-0.3	1.03µM*	?
Cc1ccc(C(=O)N2CCCN(c3nc4cc5c(cc4cc3C#N)OCO5)CC2)cc1	?	13µM*	18.4	23.1µM*	8.2µM*
COc1ccc(C(=O)NCC(c2ccco2)N2CCc3ccccc32)cc1 (stereo not drawn)	5.8µM*	?	63.6	7.31µM*	5.8µM*
Cc1ccc2sc(N(CCN(C)C)C(=O)c3ccc(S(=O)(=O)N4CC(C)OC(C)C4)cc3)nc2c1C (stereo not drawn)	i	0.0%	-64.5*	i	-0.7%
O=C(c1cc2cc(Cl)ccc2[nH]1)N1CCN(Cc2ccc3c(c2)OCO3)CC1	?	?	-63.6*	?	?
CCOC(=O)c1c2c3c(cccc3n(C)c1=O)C(=O)c1ccccc1-2	?	0.2%	?	20.6µM*	22.7%
O=C(NCCNC(=O)c1ccccc1Br)c1cccnc1	i	?	i	i	-26.3%
CC(C)NC(=O)c1cc2c(Cl)nc3ccccc3c2s1	i	nt	nt	i	nt
O=C(CCl)Nc1nc(-c2ccco2)c(-c2ccco2)s1	i	-3.9%	-3.1	i	?
O=C(c1ccc(COc2ccc(Cl)cc2)o1)N1CCN(Cc2ccc3c(c2)OCO3)CC1	i	15.3%	-75.9*	10.3µM*	?
C=CCN(CC=C)c1cnn(-c2nc3ccccc3[nH]2)c(=O)c1Cl	i	12.6%	?	4.11µM*	28.6%
Cc1c(N2C(=O)CSC2=S)c(=O)n(-c2ccccc2)n1C	?	-4.7%	-77.4*	i	?
CC(C)(C)c1ccc(Cn2nc(CC(=O)O)c3ccccc3c2=O)cc1	i	-44.5%	18.5	i	-2.9%[9.22 µM]
SMILES	KB-3-1 cytotox	SW480 rerep	IL-1B inflam inh	KB-V1 MDR tox	MCF10A rerep
CC(C)(C)c1ccc(C(O)c2ncc(-c3ccc(F)cc3)[nH]2)cc1 (stereo not drawn)	i	nt	-66.7*	i	nt
Cn1c(=O)cc(OCC(=O)N2CCCc3ccccc32)c2ccccc21	i	-4.4%	-2.7	14.6µM*	7.3%
O=C(Nc1ccc2c(c1)OCCO2)C(CCc1ccccc1)N1CCC(Cc2ccccc2)CC1 (stereo not drawn)	i	nt	-7.9	23.1µM*	nt
CN(C)CCN(C(=O)CCS(=O)(=O)c1ccccc1)c1nc2c(F)cccc2s1	i	-12.6%	9.6	i	2.2%
N#Cc1c(SCc2ccccc2)sc(C(=O)c2ccccc2)c1N	i	2.8%	12.0	i	3.7%
O=C(CN(Cc1ccco1)C(=O)CCC(=O)Nc1ccccn1)NCc1ccccc1	i	-2.4%	1.3	i	-5.8%
CCOc1ccc(C(=O)NN2C(=S)NC(C)(C)C=C2C)cc1	i	-15.1%	-9.4	i	-0.4%
Cc1ccc(N2C(=O)c3ccc(C(=O)N4CCN(Cc5ccccc5)CC4)cc3C2=O)cc1	i	-1.5%	-5.5	i	-15.7%
Cc1cc(C(=O)N2CCCC(N3CCN(c4cccc(C(F)(F)F)c4)CC3)C2)c(C)o1 (stereo not drawn)	i	18.4µM*	?	i	?
O=C(Nc1ccccc1N1CCCCC1)c1ccc(Cl)c([N+](=O)[O-])c1	i	8.0%	nt	i	?
CC12COC3(C(=O)Nc4ccc(F)cc4)CC1CCC32C (stereo not drawn)	i	-2.4%	4.6	i	11.3%
O=[N+]([O-])c1cc(S(=O)(=O)C(F)(F)F)ccc1N1CCN(c2ccccc2)CC1	i	2.5%	?	i	3.3%
CCN(CC(=O)NCc1ccc(F)cc1)C(=O)C1CCN(S(=O)(=O)c2ccc(C(C)C)cc2)CC1	i	-2.6%	-27.3	?	8.0%
O=C(CN1C(=O)c2cccc3cccc1c23)N1CCN(c2cccc(Cl)c2)CC1	i	2.6%	16.8	i	-3.1%
COc1cc(-c2nnc3n(CCc4ccccc4)c(=O)c4ccccc4n23)cc(OC)c1OC	i	5.2%	14.8	i	?
COc1ccc2ccccc2c1CNCc1ccc(C)cc1	i	?	-91.7*	i	0.5%
